The list is not random: actives were taken first. Their share in the collection is about 9.4%.
SMN2 splice enh = qHTS Assay for Enhancers of SMN2 Splice Variant Expression; HEK293 SMN2-luciferase splicing reporter, luminescence, 30-36 h; Potency, µM (top dose mostly 46.1 µM), for inactives: at the top dose activity change, positive = activation, hits mostly activators; 210,000 tested, 2.8% active; AID 1458, 2008; note: % of control where 0% means no effect; nearly all actives have a fitted effect of over 55% in size
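HEK293 cells carry an SMN2 […]–luciferase reporter in which exon 7 inclusion puts luciferase in frame. Cells were plated 10-12 h before compound addition, then incubated 30-36 h at 37C. ONE-Glo luminescence was read; sodium butyrate at 4.5 mM final served as control.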
ELG1 genotox = qHTS screen for small molecules that induce genotoxicity in human embryonic kidney (HEK293T) cells expressing luciferase-tagged ELG1. HEK293T ELG1-luciferase reporter, luminescence, 16 h. Potency, µM (series often up to 46 µM), for inactives: at the highest dose activity change, positive = activation, hits mostly activators. 330,000 tested, 1.3% active. AID 504466, 2011; note: % of control where 0% means no effect; nearly all actives have a fitted effect of over 60% in size
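16 hr compound incubation (37 °C, 5% CO2) of HEK293T cells carrying luciferase-tagged ELG1; luciferase then measured by ONE-Glo luminescence after 30 min at RT.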
FLuc counter = qHTS profiling assay for firefly luciferase inhibitor/activator using purifed enzyme and Km concentrations of substrates (counterscreen for miR-21 project); AID 588342, 2011; purified FLuc, Km substrates, luminescence inhibition; 360,000 tested, 6.9% active; Luciferin 4-monooxygenase (Photinus pyralis), P08659; Potency, µM (top dose mostly 57.5 µM), without a hit: at the top dose activity change, negative = inhibition, usual class: inhibitors;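 note: plate controls were vehicle for no effect and reference inhibitor for full effect; nearly all actives have a fitted effect of over 55% in size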
Target sequence (P08659 whole entry, looked up): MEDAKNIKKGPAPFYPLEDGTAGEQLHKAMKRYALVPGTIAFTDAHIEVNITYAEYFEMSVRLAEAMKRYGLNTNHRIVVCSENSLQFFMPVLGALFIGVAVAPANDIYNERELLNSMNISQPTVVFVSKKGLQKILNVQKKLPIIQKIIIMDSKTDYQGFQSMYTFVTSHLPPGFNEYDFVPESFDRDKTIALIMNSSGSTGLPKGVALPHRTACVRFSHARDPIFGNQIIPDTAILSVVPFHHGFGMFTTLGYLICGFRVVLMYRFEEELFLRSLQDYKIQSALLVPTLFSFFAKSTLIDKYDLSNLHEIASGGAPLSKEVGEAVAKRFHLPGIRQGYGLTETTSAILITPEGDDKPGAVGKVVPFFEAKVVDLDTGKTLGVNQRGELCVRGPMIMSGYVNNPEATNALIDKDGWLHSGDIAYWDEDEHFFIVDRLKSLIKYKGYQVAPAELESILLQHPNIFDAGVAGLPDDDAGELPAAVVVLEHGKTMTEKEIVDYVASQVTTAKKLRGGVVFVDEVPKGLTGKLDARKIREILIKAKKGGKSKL
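Purified P. pyralis luciferase (10nM final) with 10uM D-luciferin and 10uM ATP (Km levels) in 50mM Tris acetate pH 7.5, 10mM Mg acetate, 0.01% Tween-20, 0.05% BSA; qHTS 6-point titration, ~60 µM downward; luminescence read.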
ELG1 DNA repair = qHTS screen for small molecules that inhibit ELG1-dependent DNA repair in human embryonic kidney (HEK293T) cells expressing luciferase-tagged ELG1; Potency, µM (highest dose often 46.1 µM), without a hit: top-dose activity change, negative = inhibition, hits mostly inhibitors; 330,000 tested, 2.3% active; AID 504467, 2011; HEK293T ELG1-luciferase reporter, luminescence, 16 h; DNA damage induced by 5-fluorouridine; note: % is set by controls: 0 for no effect and ±100 for the full control effect; nearly all actives have a fitted effect of over 55% in size
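Step one: seed 2,000 cells per well. Step two: pin-transfer compound or DMSO alongside 5-fluorouridine. Step three: incubate 16 hr, 37 °C, 5% CO2. Step four: add ONE-Glo, wait 30 min, read luminescence.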
Rab9 promoter act = qHTS Assay for Rab9 Promoter Activators | Huh7 Rab9 promoter-luciferase reporter, luminescence, 24 h | Potency, µM (titrated, usually from 9.22 µM), inactives show at the top dose activation, negative = inhibition, most hits filed as activators | 320,000 tested, 2.8% active; note: % of control where 0% means no effect; nearly all actives have a fitted effect of over 60% in size
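Huh7 reporter line, Rab9 promoter upstream of luciferase. Compound exposure 24 h at 37 °C in reduced-serum medium with 10% FBS. Read-out: luminescence.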
NPC1 promoter act = qHTS Assay for NPC1 Promoter Activators | 320,000 tested, 2.4% active | Potency, µM (doses to about 9.22 µM), for inactives: top-dose activation, most hits filed as activators | AID 485313, 2010 | Huh7 NPC1 promoter luciferase reporter, 24 h; note: % of control where 0% means no effect; nearly all actives have a fitted effect of over 60% in size
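Huh7 cells stably carrying NPC1 promoter–luciferase, plated in Opti-MEM with 10% FBS for 2 h, were exposed to compound in DMSO for 24 h at 37 °C; luciferase reagent was added for 10 min and luminescence read.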
Numbers without * were called inactive; ? = inconclusive; / = not tested or not shown; [ ] = another dose, or the depositor's remark. Calls come from the whole dose curve; as a rule, active = well fitted curve in the direction sought with a large enough effect; inconclusive = small, poorly fitted or top-dose-only effect, or another doubt; inactive = no such curve, though single readings can be large; an effect the other way counts as inactive or inconclusive. Potency is the fitted concentration of half-maximal effect.

SMILES | SMN2 splice enh | ELG1 genotox | FLuc counter | ELG1 DNA repair | Rab9 promoter act | NPC1 promoter act
CN1CCN(c2ccc(CNC(=O)c3ccc4c(c3)OCCO4)cc2)CC1 | / | 0.4% | -3.2% | ? | 3.8% | 0.6%
CCN1C(=O)C(Cc2nc3ccccc3c(=O)n2C)c2cc(C)ccc21 (stereo not drawn) | / | / | 3.6% | / | / | /
NNC(=O)C(Cc1ccc(O)cc1)N1Cc2ccccc2C1=O (stereo not drawn) | / | -2.7% | -1.3% | -5.2% | 0.1% | 2.0%
O=C(CN1CC(c2ccccc2)CC1=O)OCc1ccccc1F (stereo not drawn) | ? | 0.2% | 12µM* | ? | 11.6% | 6.5%
O=C(Nc1nnc(C2CCCCC2)s1)c1ccc(Br)s1 | 3.16µM* | ? | ? | ? | 1.78µM* | 0.501µM*
COC(=O)c1c(-c2cccnc2)csc1NC(=O)c1ccc2c(c1)OCO2 | / | 2.91µM* | 1.35µM* | ? | 1.58µM* | 2.51µM*
COc1ccccc1/C=C/c1nc2ccc(OC(C)=O)cc2c(=O)o1 | / | 1.3% | ? | -1.3% | 2.9% | -1.6%
COc1cc(/C=C2/C(=O)NN(c3ccc(C)c(Cl)c3)C2=O)cc([N+](=O)[O-])c1O | / | 0.8% | 19µM* | -2.0% | 5.5% | -4.5%
COc1cccc(C2C(C(=O)c3cccs3)=C(O)C(=O)N2CCN2CCOCC2)c1 (stereo not drawn) | / | 0.4% | -0.3% | 8.8% | 1.9% | -3.7%
CNc1ccccc1C(C)(C)c1cc(-c2cccc([N+](=O)[O-])c2)no1 | -47.2% | -5.7% | 0.4% | 1.46µM* | -8.5% | -1.3%
COCCn1c(=O)c(-c2ccc(F)cc2)nc2cnc(OCc3ccccc3)nc21 | 4.2% | / | / | / | / | /
Cc1c(C(=O)Nc2nccs2)oc2ccc(F)cc12 | / | 14.4% | ? | ? | 1.58µM* | 3.55µM*
Cc1ccccc1NC(=O)Cc1nc(COC(=O)c2ccc(Cl)c(S(N)(=O)=O)c2)cs1 | / | 2.5% | 3.6% | 5.17µM* | 0.5% | -3.7%
CCOC(=O)c1ccc(N/C=C/C(=O)c2ccccc2)cc1 | / | -5.9% | 6.01µM* | ? | ? | 11.0%
Cn1c(SCC(=O)N2CCCC2)nc2ccccc21 | 7.7% | -0.1% | -2.3% | -10.8% | 1.2% | 0.4%
COC(=O)c1c(SC)nc2ccccc2c1OCc1ccccc1Cl | / | / | -12.8% | / | / | /
COC(=O)c1ccc(N2CCCCC2)c(NC(=O)c2ccco2)c1 | / | -5.9% | 2.1% | 23.1µM* | -6.5% | -4.7%
Cc1cccc(NC(=O)c2sc3nc4n(c(=O)c3c2C)N=C(c2ccc(F)cc2)CS4)c1C | / | / | -1.9% | / | / | /
COc1ccccc1OCC(=O)Nc1cccc(-c2nc3ccccc3o2)c1 | 5.8% | -1.6% | 7.57µM* | -24.7% | 9.6% | 2.1%
CCn1cc(C(=O)NCc2ccccc2)c(=O)c2cc(S(=O)(=O)N3CCOCC3)ccc21 | 3.4% | / | -4.0% | / | / | /
COc1ccc(OC)c(/C=N/N=C(\N)c2nonc2N)c1 | / | 1.4% | ? | 5.8% | -2.7% | -0.6%
CCN(C(=O)COC(=O)c1cc(OC)ccc1Br)C1CCS(=O)(=O)C1 (stereo not drawn) | / | 0.7% | / | 2.7% | / | /
COc1cc(/C=C/C(=O)c2ccc(NS(=O)(=O)c3ccc(C)cc3)cc2)ccc1OC(F)F | -94.1% | -15.5% | -4.0% | ? | -6.8% | -3.5%
COc1ccccc1CNC(=O)C(CC(C)C)N1Cc2ccccc2C1=O (stereo not drawn) | / | / | -5.0% | / | / | /
O=C1C(Cl)=C(NCc2cccnc2)C(=O)c2ccccc21 | / | -3.6% | -8.2% | 20.6µM* | -42.6% | -28.1%
SMILES | SMN2 splice enh | ELG1 genotox | FLuc counter | ELG1 DNA repair | Rab9 promoter act | NPC1 promoter act
Cc1ccc(OCC(=O)N(Cc2ccccc2)c2ccccn2)cc1 | -25.5% | 0.9% | -8.5% | 0.0% | -1.8% | 0.3%
CC(=O)N1N=C(c2c(-c3ccccc3)c3cc(Br)ccc3[nH]c2=O)CC1c1ccco1 (stereo not drawn) | / | -9.6% | 2.3% | ? | -4.8% | -2.7%
Cc1ccc(NC(=O)N2CCCCCC2)cc1C | / | ? | 16.9µM* | ? | 3.16µM* | 4.47µM*
CCOC(=O)c1sc(NC(=O)Nc2ccccc2F)nc1C | -58.9% | 0.259µM* | 0.169µM* | ? | 0.447µM* | ?
COc1ccc(-c2cn3cccnc3n2)cc1NC(=O)C(C)C | / | 7.2% | -17.6% | 21.3% | 1.6% | -1.6%
Cc1cccc(C(=O)Oc2ccc(/C=N/NC(=O)c3cc(O)cc(O)c3)cc2)c1 | / | 6.7% | ? | 8.8% | 4.3% | -1.1%
COC(=O)N/N=C\c1ccc(OC/C=C/c2ccccc2)cc1 | / | 7.8% | ? | 2.1% | -0.2% | 6.8%
O=C(OCC(=O)N1CCOCC1)c1cc(-c2ccccc2)nc2ccccc12 | / | -1.3% | / | ? | / | /
CN(C)c1ccc(N=Cc2nc(-c3ccccc3)oc2OC(=O)c2ccccc2)cc1 | 11.2µM* | ? | ? | ? | ? | ?
CCOC(=O)c1ccccc1NC(=O)c1nn(C)c2c1COc1ccccc1-2 | / | / | -0.7% | / | / | /
Cc1cccc(Cc2cnc(NC(=O)C3Cc4ccc(C)cc4C(=O)O3)s2)c1 (stereo not drawn) | -11.6% | / | 1.2% | / | / | /
O=C(c1ccco1)N1N=C(c2ccc(Br)cc2)CC1c1ccco1 (stereo not drawn) | / | -2.4% | ? | 11.2µM* | -7.6% | -2.7%
